Source: PubChem BioAssay AID504617 (Sanford-Burnham Center for Chemical Genomics, 2011)
The list shows a part of the results.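 How the source made its calls: active means mean activity change at or below -40%, meaning activation of 40% or more, at 20 µM; inactive means the rest.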

target: Apoptotic protease-activating factor 1 (Homo sapiens) (UniProt O14727); test: Apaf-1 activators, single-dose retest, confirmation, biochemical, fluorescence, DEVD-Rh110, 20 µM (AID 504617); conditions: reconstituted apoptosome caspase-3 activity, at 20 µM, hits give low values
Sequence (O14727 whole entry, looked up): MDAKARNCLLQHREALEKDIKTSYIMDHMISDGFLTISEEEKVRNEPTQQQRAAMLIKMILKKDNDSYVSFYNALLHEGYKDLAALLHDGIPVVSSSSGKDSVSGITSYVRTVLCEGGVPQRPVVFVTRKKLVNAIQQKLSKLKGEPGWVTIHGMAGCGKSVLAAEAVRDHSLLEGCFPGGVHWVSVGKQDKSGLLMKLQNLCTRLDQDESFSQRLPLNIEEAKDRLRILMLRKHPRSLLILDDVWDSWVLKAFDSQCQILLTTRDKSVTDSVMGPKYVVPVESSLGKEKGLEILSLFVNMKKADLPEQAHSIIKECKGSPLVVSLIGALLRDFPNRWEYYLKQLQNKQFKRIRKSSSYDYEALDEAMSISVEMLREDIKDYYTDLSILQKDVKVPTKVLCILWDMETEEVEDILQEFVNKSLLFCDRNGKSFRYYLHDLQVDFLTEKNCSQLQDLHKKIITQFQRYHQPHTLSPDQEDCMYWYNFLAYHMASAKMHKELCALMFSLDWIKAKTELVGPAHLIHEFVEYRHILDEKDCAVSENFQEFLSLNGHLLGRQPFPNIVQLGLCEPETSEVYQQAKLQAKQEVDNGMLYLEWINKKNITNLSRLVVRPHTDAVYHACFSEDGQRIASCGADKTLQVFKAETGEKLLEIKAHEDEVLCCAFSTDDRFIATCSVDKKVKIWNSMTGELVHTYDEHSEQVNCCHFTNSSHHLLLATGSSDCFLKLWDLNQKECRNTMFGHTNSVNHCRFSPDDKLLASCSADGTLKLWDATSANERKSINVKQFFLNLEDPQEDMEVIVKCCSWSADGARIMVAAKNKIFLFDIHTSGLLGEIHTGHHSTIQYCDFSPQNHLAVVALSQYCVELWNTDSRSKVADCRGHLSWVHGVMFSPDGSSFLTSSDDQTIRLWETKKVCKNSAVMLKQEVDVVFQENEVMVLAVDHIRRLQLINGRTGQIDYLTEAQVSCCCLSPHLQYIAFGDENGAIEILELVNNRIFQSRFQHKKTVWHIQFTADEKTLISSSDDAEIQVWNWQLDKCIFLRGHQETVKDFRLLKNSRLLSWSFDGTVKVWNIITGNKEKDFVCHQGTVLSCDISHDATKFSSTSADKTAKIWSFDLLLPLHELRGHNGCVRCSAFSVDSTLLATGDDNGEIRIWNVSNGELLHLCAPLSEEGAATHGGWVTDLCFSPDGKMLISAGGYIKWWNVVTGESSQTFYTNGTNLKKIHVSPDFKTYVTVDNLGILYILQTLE

Activity change, negative = activation, inactive:
COc1cccc(C(=O)Nc2ccc(N3CCCC3)cc2)c1 7.29%, Cc1ccc(S(=O)(=O)c2c(N)n(C)c3nc4ccccc4nc23)cc1 18.5%, O=c1[nH]cnc2c1c(-c1ccccc1)cn2-c1ccc(F)cc1 10.9%, Cc1nn(CC(=O)Nc2ccc(C#N)cc2)c(C)c1[N+](=O)[O-] -10.5%, COC(=O)C(C)N(C#N)c1nc(C)nc(C)n1 (configuration not stated) 10.4%, Clc1cccc(-c2nc3nc4ccccc4nc3n2Cc2ccco2)c1 21.3%, CC1COc2ccccc2N1C(=O)c1cccnc1Cl (configuration not stated) 6.25%, COc1cc(C2C(C#N)=C(N)Oc3n[nH]c(-c4ccccn4)c32)cc(OC)c1OC (configuration not stated) 16.8%, O=C(Nc1ccccc1F)c1ccccc1-c1ccccc1 4.47%, O=C(CCc1ccccc1)NNC(=O)c1ccc(Br)cc1 5.47%, CCCC(=O)Nc1nc2ccc(NC(=O)c3c(F)c(F)c(OC)c(F)c3F)cc2s1 9.11%, COc1ccc(C2c3ccc(O)cc3Oc3ncn(CCCO)c(=N)c32)cc1OC (configuration not stated) 0.56%, O=C(CN1C(=O)C2C3C=CC(C3)C2C1=O)NCCc1ccccc1Cl (configuration not stated) 10.8%, O=C(Nc1cccc(C(F)(F)F)c1)c1cnccn1 14.9%, COc1ccc(C2CC(c3ccccc3)Nc3ncnn32)cc1 (configuration not stated) 8.21%, O=[N+]([O-])c1ccc2nc(-c3ccccn3)[nH]c2c1 9.21%, COc1ccc(OCCCC(=O)NCCc2ccccc2)cc1 4.66%, C=CCNC(=O)c1ccc(C)c(Br)c1 5.25%, CCOc1ccc(N=C2NC(=O)S/C2=C\c2ccc(O)cc2)cc1 -7.41%, COc1cc(C(=O)NCc2nnc(SCC(=O)Nc3nc4ccc(C)cc4s3)o2)cc(OC)c1OC 8.22%, O=C(Nc1cccc(-c2nc3ccccc3[nH]2)c1)c1ccc(C(=O)Nc2cccc(-c3nc4ccccc4[nH]3)c2)cc1 -23.1%, CCOCCCNC(=O)c1c[nH]c2cc(C)ccc2c1=O 13.4%
